{"source": "the supplement of paper PMC8728848", "binders": {"B1": {"name": "HBHA-Rv (Mycobacterium tuberculosum), P0A5P6 (protein)", "chain": "MAENSNIDDIKAPLLAALGAADLALATVNELITNLRERAEETRTDTRSRVEESRARLTKLQEDLPEQLTELREKFTAEELRKAAEGYLEAATSRYNELVERGEAALERLRSQQSFEEVSARAEGYVDQAVELTQEALGTVASQTRAVGERAAKLVGIELPKKAAPAKKAAPAKKAAPAKKAAAKKAPAKKAAAKKVTQK"}}, "experiment_in_all_cases": "glycan array binding signal (z-score within array); higher = stronger binding", "conditions_in_all_cases": "glycan notation: IUPAC condensed, linker removed", "key": {"[1]": {"target": "Fuc(a1-2)Gal(b1-3)[Fuc(a1-4)]GlcNAc(b1-3)[Fuc(a1-3)[Gal(b1-4)]GlcNAc(b1-6)]Gal(b1-4)Glc", "procedure,_shortened": "(§1)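 Negative Z-scores can be read as non-binding. The Z-score is calculated within each array and then averaged across arrays of one protein sequence at different concentrations or buffers and across linkers. Arrays, 3228 in all, were curated from the Consortium for Functional Glycomics database and kept only where the protein sequence was available.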"}, "Fuc(a1-2)Gal(b1-4)Glc6S": {"target": "Fuc(a1-2)Gal(b1-4)Glc6S", "procedure,_shortened": "as §1"}, "[2]": {"target": "Fuc(a1-2)Gal(b1-4)GlcNAc(b1-3)[Fuc(a1-3)[Gal(b1-4)]GlcNAc(b1-6)]Gal(b1-4)Glc", "procedure,_shortened": "as §1"}, "[3]": {"target": "Fuc(a1-2)Gal6S(b1-3)GlcNAc6S", "procedure,_shortened": "as §1"}, "Fuc(a1-2)Gal6S(b1-4)Glc": {"target": "Fuc(a1-2)Gal6S(b1-4)Glc", "procedure,_shortened": "as §1"}, "[4]": {"target": "Fuc(a1-2)[Gal(a1-3)]Gal(b1-3)GlcNAc(b1-3)GalNAc", "procedure,_shortened": "as §1"}, "[5]": {"target": "Fuc(a1-2)[Gal(a1-3)]Gal(b1-4)GlcNAc(b1-3)GalNAc", "procedure,_shortened": "as §1"}, "[6]": {"target": "Fuc(a1-2)[Gal(a1-3)]Gal(b1-4)GlcNAc(b1-3)[Fuc(a1-2)[Gal(a1-3)]Gal(b1-4)GlcNAc(b1-6)]GalNAc", "procedure,_shortened": "as §1"}, "[7]": {"target": "Fuc(a1-2)[GalNAc(a1-3)]Gal(b1-4)Glc", "procedure,_shortened": "as §1"}, "[8]": {"target": "Fuc(a1-3)[Gal(b1-4)]Glc6S", "procedure,_shortened": "as §1"}, "[9]": {"target": "Fuc(a1-3)[Gal(b1-4)]GlcNAc(b1-3)GalNAc", "procedure,_shortened": "as §1"}, "[10]": {"target": "Fuc(a1-3)[Gal3S(b1-4)]Glc", "procedure,_shortened": "as §1"}, "Fuc(a1-4)GlcNAc": {"target": "Fuc(a1-4)GlcNAc", "procedure,_shortened": "as §1"}, "[11]": {"target": "Gal(a1-3)Gal(b1-4)GlcNAc(b1-6)GalNAc", "procedure,_shortened": "as §1"}, "[12]": {"target": "Gal(b1-3)GlcNAc(b1-2)Man(a1-3)[GlcNAc(b1-4)][Gal(b1-3)GlcNAc(b1-2)Man(a1-6)]Man(b1-4)GlcNAc(b1-4)GlcNAc", "procedure,_shortened": "as §1"}, "[13]": {"target": "Gal(b1-3)GlcNAc(b1-3)Gal(b1-4)[Fuc(a1-3)]GlcNAc(b1-6)[Gal(b1-3)GlcNAc(b1-3)]Gal(b1-4)Glc", "procedure,_shortened": "as §1"}, "[14]": {"target": "Gal(b1-3)GlcNAc(b1-6)GalNAc", "procedure,_shortened": "as §1"}, "[15]": {"target": "Gal(b1-3)[Fuc(a1-4)]GlcNAc(b1-2)Man", "procedure,_shortened": "as §1"}, "Gal(b1-4)GlcNAc(b1-2)Man": {"target": "Gal(b1-4)GlcNAc(b1-2)Man", "procedure,_shortened": "as §1"}, "[16]": {"target": "Gal(b1-4)GlcNAc(b1-2)Man(a1-3)[Gal(b1-4)GlcNAc(b1-2)Man(a1-6)]Man(b1-4)GlcNAc(b1-4)GlcNAc", "procedure,_shortened": "as §1"}, "[17]": {"target": "Gal(b1-4)GlcNAc(b1-2)Man(a1-3)[Gal(b1-4)GlcNAc(b1-2)Man(a1-6)][GlcNAc(b1-4)]Man(b1-4)GlcNAc(b1-4)[Fuc(a1-6)]GlcNAc", "procedure,_shortened": "as §1"}, "[18]": {"target": "Gal(b1-4)GlcNAc(b1-2)Man(a1-3)[GlcNAc(b1-4)][Gal(b1-4)GlcNAc(b1-2)Man(a1-6)]Man(b1-4)GlcNAc(b1-4)GlcNAc", "procedure,_shortened": "as §1"}, "[19]": {"target": "Gal(b1-4)GlcNAc(b1-2)[Gal(b1-4)GlcNAc(b1-4)]Man(a1-3)[GlcNAc(b1-4)][Gal(b1-4)GlcNAc(b1-2)[Gal(b1-4)GlcNAc(b1-6)]Man(a1-6)]Man(b1-4)GlcNAc(b1-4)GlcNAc", "procedure,_shortened": "as §1"}, "[20]": {"target": "Gal(b1-4)GlcNAc(b1-2)[Gal(b1-4)GlcNAc(b1-6)]Man(a1-6)[GlcNAc(b1-4)][Gal(b1-4)GlcNAc(b1-2)[Gal(b1-4)GlcNAc(b1-4)]Man(a1-3)]Man(b1-4)GlcNAc(b1-4)[Fuc(a1-6)]GlcNAc", "procedure,_shortened": "as §1"}, "[21]": {"target": "Gal(b1-4)GlcNAc(b1-3)Gal(b1-4)GlcNAc(b1-3)Gal(b1-4)GlcNAc(b1-2)[Gal(b1-4)GlcNAc(b1-3)Gal(b1-4)GlcNAc(b1-3)Gal(b1-4)GlcNAc(b1-6)]Man(a1-6)[Gal(b1-4)GlcNAc(b1-3)Gal(b1-4)GlcNAc(b1-3)Gal(b1-4)GlcNAc(b1-2)Man(a1-3)]Man(b1-4)GlcNAc(b1-4)[Fuc(a1-6)]GlcNAc", "procedure,_shortened": "as §1"}, "[22]": {"target": "Gal(b1-4)GlcNAc(b1-3)Gal(b1-4)GlcNAc(b1-6)[Gal(b1-3)]GalNAc", "procedure,_shortened": "as §1"}, "[23]": {"target": "Gal(b1-4)GlcNAc(b1-3)[Fuc(a1-3)GlcNAc(b1-6)]Gal(b1-4)Glc", "procedure,_shortened": "as §1"}}, "note": "Many of the other results were omitted from the sample, so the strongest signals are more common in it than they were.", "data": [{"binder": "B1", "values": [{"measurement": "glycan array binding signal (z-score)", "setting": "[1]", "value": -0.277}, {"measurement": "glycan array binding signal (z-score)", "setting": "Fuc(a1-2)Gal(b1-4)Glc6S", "value": -0.121}, {"measurement": "glycan array binding signal (z-score)", "setting": "[2]", "value": -0.392}, {"measurement": "glycan array binding signal (z-score)", "setting": "[3]", "value": 4.34}, {"measurement": "glycan array binding signal (z-score)", "setting": "Fuc(a1-2)Gal6S(b1-4)Glc", "value": 0.069}, {"measurement": "glycan array binding signal (z-score)", "setting": "[4]", "value": -0.259}, {"measurement": "glycan array binding signal (z-score)", "setting": "[5]", "value": -0.204}, {"measurement": "glycan array binding signal (z-score)", "setting": "[6]", "value": 2.82}, {"measurement": "glycan array binding signal (z-score)", "setting": "[7]", "value": 0.064}, {"measurement": "glycan array binding signal (z-score)", "setting": "[8]", "value": -0.398}, {"measurement": "glycan array binding signal (z-score)", "setting": "[9]", "value": -0.275}, {"measurement": "glycan array binding signal (z-score)", "setting": "[10]", "value": -0.017}, {"measurement": "glycan array binding signal (z-score)", "setting": "Fuc(a1-4)GlcNAc", "value": 20}, {"measurement": "glycan array binding signal (z-score)", "setting": "[11]", "value": 0.154}, {"measurement": "glycan array binding signal (z-score)", "setting": "[12]", "value": 0.595}, {"measurement": "glycan array binding signal (z-score)", "setting": "[13]", "value": -0.453}, {"measurement": "glycan array binding signal (z-score)", "setting": "[14]", "value": -0.248}, {"measurement": "glycan array binding signal (z-score)", "setting": "[15]", "value": 1.28}, {"measurement": "glycan array binding signal (z-score)", "setting": "Gal(b1-4)GlcNAc(b1-2)Man", "value": 1.37}, {"measurement": "glycan array binding signal (z-score)", "setting": "[16]", "value": 0.061}, {"measurement": "glycan array binding signal (z-score)", "setting": "[17]", "value": -0.352}, {"measurement": "glycan array binding signal (z-score)", "setting": "[18]", "value": -0.309}, {"measurement": "glycan array binding signal (z-score)", "setting": "[19]", "value": -0.455}, {"measurement": "glycan array binding signal (z-score)", "setting": "[20]", "value": -0.428}, {"measurement": "glycan array binding signal (z-score)", "setting": "[21]", "value": -0.41}, {"measurement": "glycan array binding signal (z-score)", "setting": "[22]", "value": -0.399}, {"measurement": "glycan array binding signal (z-score)", "setting": "[23]", "value": -0.398}]}]}
